In PubChem BioAssay (NCATS):
Where “and” joins values, the source holds several entries; their conditions need not be identical. Equal values may be shown once. Inconclusive results are not listed. Where a call stands in place of a potency, no number is given. The source holds several records for some structures; these can differ, active in one and inactive in another. Calls of active or inactive are those of the source. Unless noted, calls follow the shape of the dose curve; as a rule, active = well fitted curve in the direction sought with a large enough effect; inconclusive = small, poorly fitted or top-dose-only effect, or another doubt; inactive = no such curve, though single readings can be large; an effect the other way counts as inactive or inconclusive. Non-standard residues stand in square brackets, D forms with d. Residues, ends and D or L forms follow the SMILES beside them. *: point of attachment. Sta = CC(C)C[C@H](N)[C@@H](O)CC(=O)O; Isovaleryl = CC(C)CC(=O)*

Legend:
[1] = qHTS profiling of the MIPE4 collection as inhibitors of Plasmodium falciparum (DD2) proliferation (Rep 2) (AID 743346; call rule not given here); conditions: P. falciparum Dd2 in erythrocytes, SYBR Green DNA, 72 h; at 28.5 µM unless noted
Procedure, shortened: (§1)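 Parasite DNA was quantified by SYBR Green I fluorescence (ex 485, em 535 nm) after overnight lysis in saponin/Triton buffer at room temperature. Cultures at 0.3% parasitemia and 2.5% hematocrit were first exposed to compound for 72 h at 37 C; signals were normalised to artemisinin (0.29 uM) and vehicle wells.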

[2] = qHTS profiling of the MIPE4 collection as inhibitors of Plasmodium falciparum (HB3) proliferation (AID 743347; call rule not given here); conditions: P. falciparum HB3 in erythrocytes, SYBR Green DNA, 72 h; at 28.5 µM unless noted
Procedure, shortened: as §1

[3] = High-throughput drug toxicity screening in the BPDCN cell line Gen2.2 (AID 1224824; call rule not given here;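 also: cells exposed to compounds for 48 h before reading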); conditions: Gen2.2 BPDCN cells; at 45.8 µM (top of the series) unless noted
Procedure, shortened: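 Gen2.2 cells (500/well) in phenol red-free RPMI with 10% FBS were exposed to compounds for 48 h at 37 °C, 5% CO2. Viability was read by CellTiter-Glo luminescence and normalized to DMSO (100%) and 9.2 uM bortezomib (0%).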

[4] = High-throughput drug toxicity screening in the BPDCN cell line Cal-1 (AID 1224825; call rule not given here); conditions: Cal-1 BPDCN cell viability, qHTS; at 45.8 µM (top of the series) unless noted
Procedure, shortened: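 Viability of the BPDCN line Cal-1 is measured as ATP-based luminescence (CellTiter-Glo) following 48 h incubation with compounds. Percent activity uses DMSO-treated wells as 100% and 9.2 uM bortezomib as 0%.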

[5] = qHTS assay for measurement of the activity of small molecule inhibitors on Zika virus induced Caspase-3 activity in human iPSC derived neural progenitor cells (hNPCs) (AID 1224857); also: nearly all actives have a fitted effect of over 65% in size; also: potency is read from the fitted curve at half-maximal effect
Procedure, shortened: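 Cells were plated at 350 per well and grown 16 to 20 hours. Compound pretreatment lasted one hour, after which ZIKV (2 FFU/cell) was added for 6 hours. Percent inhibition was normalized between uninfected and infected controls.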

[6] = qHTS assay for measurement of the activity of small molecule inhibitors on Zika virus induced Caspase-3 activity in human astrocytoma cells (AID 1224859); also: potency is read from the fitted curve at half-maximal effect
Procedure, shortened: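 Percent inhibition of virus-induced caspase-3/7 signal is calculated against uninfected and ZIKV-infected control cells. Cells are SNB-19, infected at 2 FFU/cell for 6 h after 1 h compound exposure.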

[7] = qHTS Screen of the MIPE 4.0 Collection Against Ewings Sarcoma (TC71) (AID 1259253); also: nearly all actives have a fitted effect of over 40% in size; also: potency is read from the fitted curve at half-maximal effect
Procedure, shortened: (§2)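 Compound titrations go onto adherent log-phase cells 4 h after seeding, incubate 48 h at 37C, then CellTiter-Glo luminescence reports viability relative to DMSO and cell-free controls.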

[8] = qHTS Screen of the MIPE 4.0 Collection Against Ewings Sarcoma (EW8) (AID 1259255); also: nearly all actives have a fitted effect of over 35% in size; also: potency is read from the fitted curve at half-maximal effect
Procedure, shortened: as §2

[9] = qHTS Screen of the MIPE 4.0 Collection Against Ewings Sarcoma (TC32) (AID 1259256); also: nearly all actives have a fitted effect of over 45% in size; also: potency is read from the fitted curve at half-maximal effect
Procedure, shortened: as §2

[10] = qHTS assay to identify small molecule inhibitors of chordoma cells - UCH-1 (AID 1259355); also: nearly all actives have a fitted effect of over 55% in size
Procedure, shortened: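 A 48hr growth-inhibition format: each drug tested at 15 concentrations together with added auranofin, camptothecin, doxorubicin, rubitecan and topotecan, with cell viability quantified as CellTiter-Glo luminescence.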

[11] = qHTS assay to identify small molecule inhibitors of chordoma cells - UCH-2 (AID 1259356)
[12] = P-glycoprotein substrates identified in KB-8-5-11 adenocarcinoma cell line, qHTS therapeutic library screen (AID 1346987); also: nearly all actives have a fitted effect of over 65% in size
Procedure, shortened: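 In this qHTS, P-gp-rich KB-8-5-11 cells received library compounds across a concentration range. Viability was quantified by luminescence after 72 h at 37 degree C.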

[13] = qHTS Screen of the MIPE 4.0 Collection Against Ewings Sarcoma (RDES) (AID 1259252); also: potency is read from the fitted curve at half-maximal effect; nearly all actives have a fitted effect of over 35% in size
Procedure, shortened: as §2

[14] = Natriuretic polypeptide receptor (hNpr1) antagonism - Pilot counterscreen GloSensor control cell line (AID 1347045; calls by dose curve)
Procedure, shortened: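 HEK293 cGMP-sensor cells; 2% GloSensor reagent 2 h RT; LOPAC compounds in 1:5 titrations 30-50 min; 50 uM SNP 20 min; luminescence pre-read and post-read.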

SMILES	parasite growth, % of control (lower = inhibition) [1]	growth, % of control [2]	cell viability, % of control (lower = more cytotoxic) [3]	viability (% of control) [4]	Potency [5]	Potency [6]	Potency [7]	Potency [8]	Potency [9]	Potency [10]	Potency [11]	Potency [12]	Potency [13]	Potency [14]
COc1c(O)cc2c(c1O)[C@@H]1O[C@H](CO)[C@@H](O)[C@H](O)[C@H]1OC2=O	81.9%	116%	123%	97.8%	inactive	inactive	inactive	inactive	inactive	inactive	inactive	inactive	–	–
COc1ccc(C2(C#N)CCC(C(=O)O)CC2)cc1OC1CCCC1 (stereo unspecified)	–	101%	129%	87.2%	inactive	inactive	inactive	inactive	inactive	inactive	inactive	inactive	–	–
Oc1ccc(OCc2ccccc2)cc1	83.5%	89.5%	226%	18.2%	inactive and 11.8 µM (active)	inactive	9.35 µM (active)	4.18 µM (active)	4.18 µM (active)	inactive	inactive	–	–	–
Cc1c(C(=O)NN2CCCCC2)nn(-c2ccc(Cl)cc2Cl)c1-c1ccc(Cl)cc1	17.7%	8.97%	24.4%	13.1%	inactive	inactive	23.5 µM (active)	26.4 µM (active)	26.4 µM (active)	–	inactive	–	–	–
CNC[C@@H](O)[C@@H](O)[C@H](O)[C@H](O)CO	82.7%	75.9%	216%	115%	inactive	inactive	inactive	inactive	inactive	inactive	inactive	–	–	–
O=C(CCc1ccc(O)cc1)c1c(O)cc(O)cc1O	7.72%	5.58%	141%	41.1%	inactive	inactive	–	5.9 µM (active)	–	–	–	inactive	0.166 µM (active)	–
O=C1NC(=O)C(c2ccccc2[N+](=O)[O-])=C1Nc1ccc(O)c(Cl)c1	106%	125%	124%	36.6%	20.9 µM (active)	inactive	–	–	–	–	–	inactive	20.9 µM (active)	inactive
CC(C)[N+]1(C)[C@@H]2CC[C@H]1CC(OC(=O)C(CO)c1ccccc1)C2 (stereo partly specified)	77.3%	75%	31.9%	31.8%	inactive	inactive	inactive	inactive	–	inactive	inactive	inactive	–	–
NC(=O)Cc1cccc(C(=O)c2ccccc2)c1N	–	95.3%	108%	114%	inactive	inactive	–	inactive	4.69 µM (active)	–	–	inactive	–	–
CC(C)Oc1ccc2c(=O)c(-c3ccccc3)coc2c1	60%	54.5%	181%	102%	10.5 µM (active)	10 µM (active) and 11.8 µM (active)	–	inactive	inactive	inactive	inactive	–	–	–
CCc1nc(N)nc(N)c1-c1ccc(Cl)cc1	85.4%	18.1%	136%	37.1%	inactive	inactive	1.32 µM (active)	–	–	inactive	inactive	–	–	–
CC(C)CC(=O)N[C@H](C(=O)N[C@H](C(=O)N[C@@H](CC(C)C)[C@@H](O)CC(=O)N[C@@H](C)C(=O)N[C@@H](CC(C)C)[C@@H](O)CC(=O)O)C(C)C)C(C)C (Isovaleryl-VV[Sta]A[Sta]-OH)	58.8%	64.1%	72.5%	39.4%	inactive	inactive	inactive	inactive	–	inactive	inactive	inactive	–	–
Cc1cc(C2CCCCC2)n(O)c(=O)c1	17.5%	9.38%	17%	5.31%	inactive	inactive	5.26 µM (active)	14.8 µM (active)	–	inactive	–	–	–	–
CN(C)c1ccc(O)c2c1C[C@H]1C[C@H]3[C@H](N(C)C)C(=O)C(C(N)=O)=C(O)[C@@]3(O)C(=O)C1=C2O	6.85%	6.27%	77.4%	80%	inactive	inactive	4.69 µM (active)	–	–	inactive	inactive	inactive	–	–
Cc1nccn1CC1CCc2c(c3ccccc3n2C)C1=O (stereo unspecified)	40.2%	54.5%	105%	92.7%	inactive	inactive	16.6 µM (active)	inactive	13.2 µM (active)	–	–	inactive	–	–
CCCCCCCCCCCCCCCCCCCCCCO	137%	105%	148%	105%	inactive	inactive	inactive	inactive	–	inactive	inactive	–	–	–
Nc1ccc(S(N)(=O)=O)cc1	95.9%	102%	169%	112%	inactive	inactive	–	inactive	inactive	inactive	inactive	–	–	–
C[Se]CCC(N)C(=O)O (stereo unspecified)	135% [at 57.5 µM]	86.5% [at 57.5 µM]	170% [at 92.2 µM]	109% [at 92.2 µM]	inactive	inactive	inactive	inactive	–	inactive	inactive	inactive	–	–
Cc1cc(=O)oc2cc(O)ccc12	107%	105%	183%	104%	inactive	inactive	–	inactive	inactive	inactive	inactive	inactive	–	–
Cc1ccc(S(=O)(=O)NC(=O)NN2CC3CCCC3C2)cc1 (stereo unspecified)	16.9%	7.17%	109%	35.2%	inactive	inactive	16.6 µM (active)	–	–	–	inactive	–	–	–
